Test results published in PubChem BioAssay (NCI).
About 83,000 compounds went through this panel and 20% of them were active in at least one assay; those are over-represented in the sample as a whole.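 Single-dose data. Exposure time 48 hours. Values below 10 considered active.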 The source made the active and inactive calls.

System: OVCAR-5 ovarian
Assay: NCI-60 one-dose screen, 48 h (100 = growth as untreated, 0 = no growth, -100 = all killed)
Conditions: 10 µM unless noted

SMILES	growth
O=C1CC(C(F)(F)F)=NN1C(=O)c1nn(-c2ccc(Cl)cc2)cc1O	87.6% (inactive)
CCCCc1nc(Cl)c(CO)n1Cc1ccc(-c2ccccc2-c2nn[nH]n2)cc1	101% (inactive)
CN(C)c1ccc2[nH]c3c(C(N)=O)cc(=O)c(=O)c=3oc2c1	89% (inactive)
CCC1(c2ccccc2)Oc2ccccc2-n2c(C#N)c3ccccc3c2C1=O (stereo not drawn)	108% (inactive)
O=C1Nc2ccc(F)cc2/C1=C/c1nc(-c2ccc(F)cc2)n2ccccc12	94.7% (inactive)
COc1cc(C(=O)/C=C/c2cccnc2Nc2ccccc2)cc(OC)c1OC	-71.2% (active)
Fc1ccc([C@@H]2CCNC[C@H]2COc2ccc3c(c2)OCO3)cc1	73.5% (inactive)
CCCc1nn(C)c2c(=O)[nH]c(-c3cc(S(=O)(=O)N4CCN(C)CC4)ccc3OCC)nc12	95.6% (inactive)
COc1ccc(-c2cc(Cc3cccs3)c(=O)n(Cn3cncn3)n2)cc1	88% (inactive)
CC[N+](CC)(CCOCCOCC[N+](CC)(CC)Cc1ccc([N+](=O)[O-])cc1)Cc1ccc([N+](=O)[O-])cc1	98.8% (inactive)
S=C1SCN(Cc2ccccc2)CN1Cc1ccco1	120% (inactive)
O=C(CSc1nc2c(n1Nc1ccccc1)-c1ccccc1SC2)Nc1nc(-c2ccc(Cl)cc2)cs1	93.6% (inactive)
C=C(C)[C@@H]1C/C=C(/C=O)CC[C@@H]2O[C@@]2(C)CC/C=C(\C)CC1	97.2% (inactive)
CC[C@@H]1OC(=O)[C@H](C)[C@@H](O[C@H]2C[C@@](C)(OC)[C@@H](O)[C@H](C)O2)[C@H](C)[C@@H](O[C@@H]2O[C@H](C)C[C@H](N(C)C)[C@H]2O)[C@](C)(O)C[C@@H](C)[C@@H]2N[C@@H](COCCOC)O[C@H]([C@H]2C)[C@]1(C)O	105% (inactive)
C[n+]1c2ccccc2c(Nc2ccc(N3CCCCC3)cc2)c2[nH]c3ccccc3c21	-86.2% (active)
Nc1ccc2c(c1)/C(=N/O)c1cc([N+](=O)[O-])ccc1-2	102% (inactive)

SMILES	growth
COc1cc(/C=C/c2nnc(-c3cc(-c4ccccc4)n[nH]3)o2)cc(OC)c1OC	101% (inactive)
O=C(O)c1ccc(NC(=O)c2ccc(Nc3ccnc(C(F)(F)F)c3)cc2)cc1	107% (inactive)
Cc1c(C(N)=O)sc2ncn(Cc3ccccc3)c(=O)c12	101% (inactive)
C[C@@H]1CC[C@H]2[C@@H](C)C(O)O[C@@H]3O[C@]4(C)CC[C@@H]1[C@]32OO4 (stereo partly drawn)	26.5% (inactive)
Cn1c(=O)c2c(nc(Br)n2CCC(=O)Nc2ccc(F)cc2)n(C)c1=O	94.7% (inactive)
N=C(N)/N=C(\CCc1nc2ccccc2[nH]1)c1nc2ccccc2[nH]1	90% (inactive)
CCOc1cccc(C2CC(=O)Nc3cc4c(cc32)OCO4)c1 (stereo not drawn)	109% (inactive)
COc1ccc(C2=NNC(c3cc(Cc4ccc(O)c(C5CC(c6ccc(OC)cc6)=NN5)c4)ccc3O)C2)cc1 (stereo not drawn)	112% (inactive)
O=C(c1ccccc1)c1ccco1	114% (inactive)
CCC(=O)Nc1ccccc1C#C/C=C\C#Cc1ccccc1C(F)(F)F	53.8% (inactive)
COc1cc(C2C=C(c3ccc(C)cc3)Nc3nc(SC)[nH]c(=O)c32)ccc1Oc1ccnc2cc(Cl)ccc12 (stereo not drawn)	84.3% (inactive)
Cc1cc(N2CCOCC2)nc(N2CCOCC2)n1	99.7% (inactive)
Cc1cc(C)n(C(=O)c2nn(-c3ccc(Cl)cc3)cc2O)n1	64.1% (inactive)
COc1ccc(-c2nn(-c3ccccc3)cc2/C=C2\SC(=S)N(CCc3ccc(O)cc3)C2=O)cc1	99.7% (inactive)
CCN(CC)c1ccc(CN(CC(=O)c2ccc(Cl)c(Cl)c2)Cc2ccccc2)cc1	104% (inactive)

System: OVCAR-4 ovarian
Assay: as above
Conditions: 10 µM unless noted

SMILES	growth
C=C1c2c(C)nn(-c3ccc(C#CCOC4OC(CO)C(O)C(O)C4O)cc3)c2N(C)C23C[C@H]1C1(C)c4c(C)nn(-c5ccc(C#CCOC6OC(CO)C(O)C(O)C6O)cc5)c4N(C)C(C)(C[C@H]12)C3 (stereo partly drawn)	14.7% (inactive)
[O-]/[N+](=C\C=C\c1ccccc1)c1ccccc1	92.1% (inactive)
CN1CCN(Cc2ccc(NC(=O)c3[nH]ncc3Nc3ccnc4ccnn34)cc2)CC1	62.1% (inactive)
CCCOc1ccc2c(c1)CC[C@@H]1[C@@H]2CC[C@@]2(C)[C@H]1CC[C@]2(C)O	81% (inactive)
COc1ccc(C2=NN(C(=O)c3cc(OC)c(OC)c(OC)c3)C(c3ccc(C#N)cc3)C2)cc1OC (stereo not drawn)	62.1% (inactive)
CO[C@H]1CC(O[C@@H]2/C(C)=C/C[C@@H]3C[C@@H](C[C@]4(CC[C@H](C)[C@@H](C5CCCCC5)O4)O3)OC(=O)[C@@H]3C=C(C)/C(=N/O)[C@H]4OC/C(=C\C=C\[C@@H]2C)[C@]43O)O[C@@H](C)C1O (stereo partly drawn)	-88.5% (active)
O=C1CC(C(F)(F)F)=NN1C(=O)c1nn(-c2ccc(Cl)cc2)cc1O	79% (inactive)
CCCCc1nc(Cl)c(CO)n1Cc1ccc(-c2ccccc2-c2nn[nH]n2)cc1	109% (inactive)
CN(C)c1ccc2[nH]c3c(C(N)=O)cc(=O)c(=O)c=3oc2c1	49.1% (inactive)
CCC1(c2ccccc2)Oc2ccccc2-n2c(C#N)c3ccccc3c2C1=O (stereo not drawn)	99.8% (inactive)
O=C1Nc2ccc(F)cc2/C1=C/c1nc(-c2ccc(F)cc2)n2ccccc12	96.3% (inactive)
COc1cc(C(=O)/C=C/c2cccnc2Nc2ccccc2)cc(OC)c1OC	-92.4% (active)
Fc1ccc([C@@H]2CCNC[C@H]2COc2ccc3c(c2)OCO3)cc1	90% (inactive)
CCCc1nn(C)c2c(=O)[nH]c(-c3cc(S(=O)(=O)N4CCN(C)CC4)ccc3OCC)nc12	111% (inactive)
COc1ccc(-c2cc(Cc3cccs3)c(=O)n(Cn3cncn3)n2)cc1	98.5% (inactive)
CC[N+](CC)(CCOCCOCC[N+](CC)(CC)Cc1ccc([N+](=O)[O-])cc1)Cc1ccc([N+](=O)[O-])cc1	106% (inactive)
S=C1SCN(Cc2ccccc2)CN1Cc1ccco1	99.9% (inactive)
O=C(CSc1nc2c(n1Nc1ccccc1)-c1ccccc1SC2)Nc1nc(-c2ccc(Cl)cc2)cs1	8.37% (active)
C=C(C)[C@@H]1C/C=C(/C=O)CC[C@@H]2O[C@@]2(C)CC/C=C(\C)CC1	122% (inactive)

SMILES	growth
CC[C@@H]1OC(=O)[C@H](C)[C@@H](O[C@H]2C[C@@](C)(OC)[C@@H](O)[C@H](C)O2)[C@H](C)[C@@H](O[C@@H]2O[C@H](C)C[C@H](N(C)C)[C@H]2O)[C@](C)(O)C[C@@H](C)[C@@H]2N[C@@H](COCCOC)O[C@H]([C@H]2C)[C@]1(C)O	106% (inactive)
C[n+]1c2ccccc2c(Nc2ccc(N3CCCCC3)cc2)c2[nH]c3ccccc3c21	-35.3% (active)
Nc1ccc2c(c1)/C(=N/O)c1cc([N+](=O)[O-])ccc1-2	84% (inactive)
COc1cc(/C=C/c2nnc(-c3cc(-c4ccccc4)n[nH]3)o2)cc(OC)c1OC	100% (inactive)
O=C(O)c1ccc(NC(=O)c2ccc(Nc3ccnc(C(F)(F)F)c3)cc2)cc1	103% (inactive)
Cc1c(C(N)=O)sc2ncn(Cc3ccccc3)c(=O)c12	111% (inactive)
C[C@@H]1CC[C@H]2[C@@H](C)C(O)O[C@@H]3O[C@]4(C)CC[C@@H]1[C@]32OO4 (stereo partly drawn)	40.2% (inactive)
Cn1c(=O)c2c(nc(Br)n2CCC(=O)Nc2ccc(F)cc2)n(C)c1=O	114% (inactive)
N=C(N)/N=C(\CCc1nc2ccccc2[nH]1)c1nc2ccccc2[nH]1	107% (inactive)
CCOc1cccc(C2CC(=O)Nc3cc4c(cc32)OCO4)c1 (stereo not drawn)	89.9% (inactive)
COc1ccc(C2=NNC(c3cc(Cc4ccc(O)c(C5CC(c6ccc(OC)cc6)=NN5)c4)ccc3O)C2)cc1 (stereo not drawn)	58.3% (inactive)
O=C(c1ccccc1)c1ccco1	99.4% (inactive)
CCC(=O)Nc1ccccc1C#C/C=C\C#Cc1ccccc1C(F)(F)F	85.8% (inactive)
COc1cc(C2C=C(c3ccc(C)cc3)Nc3nc(SC)[nH]c(=O)c32)ccc1Oc1ccnc2cc(Cl)ccc12 (stereo not drawn)	86.3% (inactive)
Cc1cc(N2CCOCC2)nc(N2CCOCC2)n1	93.9% (inactive)
Cc1cc(C)n(C(=O)c2nn(-c3ccc(Cl)cc3)cc2O)n1	67.7% (inactive)
COc1ccc(-c2nn(-c3ccccc3)cc2/C=C2\SC(=S)N(CCc3ccc(O)cc3)C2=O)cc1	78.7% (inactive)
CCN(CC)c1ccc(CN(CC(=O)c2ccc(Cl)c(Cl)c2)Cc2ccccc2)cc1	105% (inactive)
